GALR2 blocker – GALR2 antagonists in receptor-expressing cells, primary screen; Galanin receptor type 2 (Homo sapiens), O43603; inhibition, % at 4 µM; hit rate 0.39% among 140,000; antagonist mode; in the data active = inhibition above about 27%;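 note: cells stimulated with galanin 1-16 at roughly its EC80; 0% = agonist challenge control and 100% = basal control without agonist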
S1P2 ag – S1P2 receptor agonists, primary screen, cell-based | hit rate 0.46% among 97,000 | Sphingosine 1-phosphate receptor 2 (Homo sapiens), O95136 | activation, % at 4.5 µM | S1P2-expressing cell line, agonist reporter read-out; in the data active = activation above about 16%;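 note: 0% = vehicle low control and 100% = maximal reference agonist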
Target sequence (O95136 whole entry, looked up): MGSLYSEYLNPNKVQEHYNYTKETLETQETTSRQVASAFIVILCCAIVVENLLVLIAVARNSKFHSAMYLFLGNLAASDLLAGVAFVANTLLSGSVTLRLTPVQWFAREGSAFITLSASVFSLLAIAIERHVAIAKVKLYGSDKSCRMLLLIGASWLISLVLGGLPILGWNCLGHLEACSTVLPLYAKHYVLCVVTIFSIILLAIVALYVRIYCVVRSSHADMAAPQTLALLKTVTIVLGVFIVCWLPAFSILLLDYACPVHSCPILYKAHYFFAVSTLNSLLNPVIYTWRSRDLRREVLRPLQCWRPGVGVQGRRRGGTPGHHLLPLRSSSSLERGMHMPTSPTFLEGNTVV
GALR2 ag – GALR2 receptor agonists, primary screen, cell-based | Galanin receptor type 2 (Homo sapiens), O43603 | GALR2-expressing cells, agonist activation read-out | activation, % (no concentration beside the values) | hit rate 0.48% among 140,000; in the data active = activation above about 5%, passing the limit was not always enough;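 note: 0% = vehicle buffer wells and 100% = reference agonist at full effect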
S1P2 antag – human S1P2 receptor antagonists, primary screen, cell-based. cell-based S1P2 antagonist assay, inhibition at 5 uM. Sphingosine 1-phosphate receptor 2 (Homo sapiens), O95136. hit rate 0.21% among 97,000. inhibition, % at 5 µM; in the data active = inhibition above about 45%;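 note: CRE beta-lactamase reporter cells expressing human S1P2 stimulated with S1P; 0% = agonist at EC80 alone and 100% = agonist plus reference antagonist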
Active calls of the source: *; nt = not tested or not shown. This is a sample that favours compounds with a hit; in the whole collection about 1.2% have one here.

SMILES	GALR2 blocker	S1P2 ag	GALR2 ag	S1P2 antag
CCOC(=O)CS(=O)(=O)c1nc(-c2ccccc2)cc(C(F)(F)F)n1	59.1*	-2.9	7.2	-8.5
Cc1ccc(-c2nc(N/N=C/c3ccccc3[N+](=O)[O-])c3ccccc3n2)cc1	-3.6	-2.5	-1.6	8.5
COc1cc2c(cc1OC)/C(=C/C#N)NC(C)(C)C2	-12.1	25.6*	-0.2	-42.4
Cc1ccc(NC(=O)CCc2ccc(S(=O)(=O)NC3CCCCC3)cc2)cc1	14.0	-6.2	-2.1	-4.8
CCOc1ccc(NS(=O)(=O)c2ccc(NC(=O)C3CCCO3)cc2)cc1 (stereo not given)	19.3	-3.7	-0.6	2.4
CC(C)(C)C1=C(C#N)C(c2ccc3c(c2)OCO3)C(C#N)=C(N)O1 (stereo not given)	1.1	-3.7	-1.3	4.3
S=C(NCc1ccccn1)Nc1ccc(Cl)c(Cl)c1	0.8	-5.2	-1.6	46.6*
Cc1ccc(-c2nnc3c4ccccc4c(C)nn23)cc1S(=O)(=O)N1CCN(CCO)CC1	-2.8	17.2*	1.0	-40.7
COc1ccc(C2=Nn3c(nnc3-c3ccco3)SC2)cc1OC	-11.9	40.3*	-0.8	-40.0
CCCCS(=O)(=O)/C=C\C=C/S(=O)(=O)CCCC	104.4*	-6.5	-3.8	97.1*
CC(C)CCNc1nc(-c2ccco2)c2c(c1C#N)CCCC2	0.0	36.8*	9.6	-50.2
O=c1oc2ccccc2cc1-c1nc2c(s1)CCCC2	17.5	16.1*	17.2*	-6.1
COC(=O)C1=CN(CCCN2CCCC2=O)C=C(C(=O)OC)C1c1cccs1	2.2	-0.8	4.0	8.3
Clc1ccc(-c2ccc(/C=N/Nc3cc(N4CCOCC4)nc(N4CCOCC4)n3)o2)cc1	-10.2	53.8*	29.6*	-69.1
Cc1ccc(OCCNC(=O)c2ccco2)cc1C	1.8	50.3*	-1.8	18.4
CCSc1ccc(-c2nn(-c3ccccc3)cc2/C=C(/C#N)C(=O)NCCCOC)cc1	0.4	nt	5.9*	nt
N=c1c2c(-c3ccccc3)c(-c3ccccc3)n(Cc3ccccc3)c2ncn1CCCn1ccnc1	5.7	-2.6	3.0	15.6
Cc1cc(C(=O)O)ccc1-n1c(C)ccc1C	-0.1	25.4*	-2.0	10.3
Cc1ccccc1NC(=O)C1CCN(c2cc(-c3ccccc3)nc3ncnn23)CC1	-4.9	0.1	-0.7	-11.8
Cc1cccc(OCCNc2cc(N3CCN(CCO)CC3)ccc2[N+](=O)[O-])c1	-5.1	nt	-0.1	nt
CCCN(CC(=O)Nc1ccc(F)c(F)c1F)CC(=O)Nc1c(Cl)cccc1Cl	-10.7	nt	-0.8	nt
CS(=O)c1nc(-c2ccc(Br)cc2)cc(-c2ccccc2)c1C#N (stereo not given)	57.3*	nt	6.2*	nt
CCCCCCc1cc2cc(-c3nnc(-c4ccccc4O)o3)c(=O)oc2cc1O	12.8	nt	17.7*	nt
Cc1nc(SCc2nc3ccccc3[nH]2)c2oc3ccccc3c2n1	0.9	23.2*	-0.9	-35.3
CCCN1CCC(NC(=O)Nc2ccc(OC)c(OC)c2)CC1	-10.4	35.0*	0.2	-2.4
SMILES	GALR2 blocker	S1P2 ag	GALR2 ag	S1P2 antag
Cc1c(Cc2ccccc2)c(=O)oc2c(CN(C)C)c(O)c(Cl)cc12	3.5	nt	8.3*	nt
Cc1nc(C)c(-c2nnc(-c3ccc(C(C)(C)C)cc3)o2)cc1C(=O)NN	-5.9	nt	-0.7	nt
O=C(O)c1cccc2cccnc12	6.9	-4.0	-2.6	16.6
Cc1cccc(-n2ncc3c(NC(C)C)ncnc32)c1	27.0*	nt	-1.9	nt
CCCCCCc1cc2cc(-c3nnc(-c4ccccc4OC)o3)c(=O)oc2cc1O	-10.5	7.0	2.5	-7.5
CCC(=O)N1CCN(c2ccc(NC(=O)c3cc4ccccc4o3)cc2Cl)CC1	6.2	-0.6	-0.9	51.2*
O=C(Nc1ccccn1)C(F)(F)C(F)(F)C(F)(F)C(F)(F)C(=O)Nc1ccccn1	-2.1	nt	-0.4	nt
CCCn1c(N)c(C(=O)CSc2nc3ccccc3n2CCC#N)c(=O)n(C)c1=O	5.4	25.6*	0.4	-11.9
O=C(O)Cc1cc(C(=O)Nc2ccc(Br)cc2)sc1-c1ccccc1	-2.8	nt	-0.8	nt
CCc1c(C(=O)N/N=C/c2ccc(C)o2)csc1C	7.4	-5.4	-2.6	13.3
CCOCCCNc1nc(=S)[nH]c2cc(OC)c(OC)cc12	3.8	448.9*	-1.5	27.2
CCCCn1nc(NC(=O)c2cccs2)c2cc3cc(OC)ccc3nc21	1.4	11.7	6.8*	34.5
O=C(Nc1cccc(S(=O)(=O)N2CCCCC2)c1)c1ccc2c(=O)n3c(nc2c1)CCCCC3	2.7	nt	0.3	nt
CCCCn1c(=NC(=O)c2cccnc2)c(C#N)cc2c(=O)n3cccc(C)c3nc21	-18.3	2.3	3.5	-27.4
COC(=O)c1ccc(NC(=O)COc2ccc(C3C(C#N)=C(N)Oc4c3ccc3ccccc43)cc2OC)cc1 (stereo not given)	11.1	-6.8	-0.8	62.9*
CCCCOc1ccccc1NC(=O)Cn1c(-c2nonc2N)nc2ccccc21	18.1	nt	7.8*	nt
O=C(/C=C/c1c(Cl)cccc1Cl)n1cccn1	10.8	-5.1	-3.9	15.3
Nc1nc(Br)c2c(F)cccc2c1-c1ccc(F)cc1	4.7	22.5*	7.3	-11.5
Cc1ccccc1Nc1nc2ccccc2s1	9.0	nt	-0.5	nt
Cc1ccc(-c2cc(C(F)(F)F)c(C#N)c(SCCC#N)n2)o1	-6.9	17.3*	7.0	-26.6
O=C(/C=C/c1cccnc1)c1ccc(NC(=O)c2cccc(Br)c2)cc1	-5.2	-4.0	-2.0	7.8
COc1ccc(OCCNc2cc(N3CCCCC3)ccc2[N+](=O)[O-])cc1	1.6	-1.4	-3.0	-33.3
CS(=O)(=O)c1nc(-c2cccs2)cc(C(F)(F)F)n1	37.9*	-1.2	2.0	29.2
COc1ccc(CCNC(=O)c2ccc(-c3ccc([N+](=O)[O-])cc3Cl)o2)cc1	8.8	nt	-2.6	nt
COc1ccc(C(=O)n2ccc(C)n2)cc1Br	7.5	-4.0	-0.7	-18.2
SMILES	GALR2 blocker	S1P2 ag	GALR2 ag	S1P2 antag
CCOc1nc(Nc2ccc(OC)c(Cl)c2)nc(OCC)n1	-7.7	0.9	-0.2	-41.7
COc1ccc(OC)c(C2=Nn3c(nnc3-c3cc(OC)c(OC)c(OC)c3)SC2)c1	13.4	39.9*	0.5	-24.6
CCc1cc2c(CN3CCN(C)CC3)cc(=O)oc2cc1O	4.3	2.3	2.0	19.1
CC(C)c1ccc(/C=N/Nc2cc(N3CCOCC3)nc(N3CCOCC3)n2)cc1	-4.7	nt	0.3	nt
COC(=O)c1ccc(C(=O)OC)c(NC(=O)COC(=O)CC2CC3CCC2C3)c1 (stereo not given)	14.1	-2.1	-4.9	-8.4
N/C(Cc1ccccc1)=N\OC(=O)c1cccc2ccccc12	23.2	nt	-1.3	nt
CCN(CC)c1ncn(Cc2c(Cl)cccc2Cl)c2ncnc1-2	-7.4	18.3*	-0.5	-33.8
Cc1cc(C(=O)CN2C(=O)CCC2=O)c(C)n1Cc1ccccc1	-10.7	150.3*	-0.5	-40.7
CCN(CC)c1ncnc2c1ncn2Cc1c(Cl)cccc1Cl	-1.9	18.6*	1.1	-74.7
c1cncc(-c2nc(NCC3COc4ccccc4O3)c3ccccc3n2)c1 (stereo not given)	5.3	3.7	-0.9	-6.6
CCCNC(=S)Nc1ccc(Cl)cc1Cl	8.7	nt	-0.4	nt
c1ccc2c(c1)[nH]c1c(N3CCSCC3)ncnc12	32.0*	-7.0	-1.2	48.4*
N#CC(c1cccc(Cl)c1)c1ccc2c(C(F)(F)F)cc(C(F)(F)F)nc2n1 (stereo not given)	15.1	-5.3	-1.9	88.0*
